Common to all, as to experiment: NCI-60 one-dose screen, 48 h (100 = growth as untreated, 0 = no growth, -100 = all killed)
Common to all, as to conditions: 10 µM unless noted

Assay [1] has as its system NCI-H23 lung.
Assay [2] has as its system NCI-H226 lung.
Assay [3] has as its system NCI-H322M lung.
Assay [4] deals with HOP-62 NSCLC.
Assay [5] deals with NCI-H460 lung.
Assay [6] relates to HOP-92 NSCLC.
Assay [7] relates to NCI-H522 lung.
Assay [8] relates to A549/ATCC NSCLC.
Assay [9] has as its system 786-0 renal.
In assay [10] the test system is COLO 205 colon.
Assay [11] concerns DU-145 prostate.
For assay [12], the system named is K-562 leukemia.
In assay [13] the test system is MALME-3M melanoma.
The subject of assay [14] is MDA-MB-231 breast.
Assay [15] has as its system RXF 393 renal.
For assay [16], the system named is SF-268 CNS.
Assay [17] deals with SF-295 CNS.
The subject of assay [18] is SF-539 CNS.
Assay [19] deals with UACC-257 melanoma.
In assay [20] the test system is M14 melanoma.

Compounds without any hit were thinned out: in the full panel of roughly 83,000, 20% have a hit.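 Cell lines were cultured in 96-well plates, exposed to a single compound concentration, and assessed for percent growth 48 hours later.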 Values without a mark were called inactive. Activity calls are given as the source filed them. How the source made its calls: active means growth percent below 10; inactive means the rest.

`COc1cccc(/C=N/C(=S)NC2(C)C3CCC(C3)C2(C)C)c1O` (stereo not given): the growth in assay [1] was 94.7%; in assay [2] it was 93.1%; in assay [3], 73.1%; in assay [4], 92%; in assay [5], 60.2%; in assay [6], 93.3%. The growth in assay [7] is 69.7%; in assay [8], 74.7%; in assay [9] it was 88%; in [10], 89.6%; in assay [11], 105%; in assay [12], 79.4%. For the same compound, the growth in assay [13] was 89.8%; in assay [14], 96.2%; in [15], 99%; in [16], 94.7%; in assay [17], 86.1%; in assay [18], 95.3%. Further, the growth is 87% in assay [19] and 64.8% in assay [20].

As to `O=C(O)c1ccc(-n2cc(/C=N/Nc3ccc(Cl)cc3)c(-c3ccc(F)c(F)c3)n2)cc1`, the growth in [1] was 84.9%; in assay [2], 95%; in assay [3], 72.5%; in assay [4], 107%; in assay [5], 93.1%; in assay [6], 81.5%. Moreover, the growth in assay [7] is 47.6%; in assay [8] it was 78.9%; in [9], 67.2%; in assay [10] it was 99.7%; in assay [11] it was 85.4%; in assay [12] it was 7.69% (active). In addition, the growth in assay [13] was 36%; in assay [14], 93%; in assay [15], 108%; in assay [16] it was 71.1%; in [17] it was 66.6%; in assay [18], 88.2%. Also, the growth in assay [19] was 99.4%; in assay [20], 57.5%.

For the compound `CCC1(C(N)=O)CC2C=CC1CC2` (stereo not given), the growth in assay [1] is 249%; in [2], 109%; in assay [3], 114%; in assay [4], 136%; in [5], 113%; in [6], 94.1%. Also, the growth in assay [7] is 99.1%; in assay [8], 102%; in assay [9] it was 171%; in [10], 94.8%; in assay [11], 116%; in assay [12], 113%. Moreover, the growth in assay [13] was 113%; in assay [14], 97.8%; in assay [15] it was 108%; in assay [16], 110%; in [17], 102%; in assay [18], 102%. Moreover, the growth is 77.1% in [19] and 91.4% in assay [20].

For `Nc1nc(-c2cc3c(cc2Cl)NC(=O)/C3=C/c2ccc(Cl)cc2)cs1`, the growth is 49.1% in assay [1]; 72.3% in assay [2]; 59.7% in [3]; 63% in assay [4]; 53.1% in [5]; 17.8% in [6]. Also, the growth in assay [7] is 17.3%; in assay [8], 64.5%; in assay [9] it was 43.7%; in [10] it was 61.7%; in assay [11], 64.6%; in assay [12], 5.83% (active). Also, the growth in [13] was 56.2%; in [14], 2.9% (active); in [15] it was 51.6%; in [16], 44.7%; in [17], 60.5%; in [18], 62.3%. Also, the growth in assay [19] is 73.5%; in assay [20] it was 28.7%.

On to `O=C(Nc1cccc(-n2ccc3c(NC(=O)c4ccccc4)nccc32)c1)c1cccc(C(F)(F)F)c1`, for which the growth in [1] was 20.8%; in [2], 35.6%; in assay [3], 34.2%; in [4] it was 36.4%; in assay [5], 3.05% (active); in assay [6], 40.3%. In addition, the growth in assay [7] is -45.2% (active); in [8], 7.84% (active); in assay [9] it was -14.6% (active); in [10], -44.5% (active); in [11] it was -10.9% (active); in assay [12], 12.1%. Also, the growth in assay [13] was 48.3%; in assay [14], 3.85% (active); in [15], -49.4% (active); in assay [16] it was 14.8%; in assay [17], -8.39% (active); in [18], 4.4% (active). The growth is 42.4% in [19] and 7.48% (active) in [20].

For the compound `c1ccc(OCC[P+](c2ccccc2)(c2ccccc2)c2ccccc2)cc1`, the growth in assay [1] is 7.98% (active); in assay [2] it was 38.5%; in [3], 59.4%; in assay [4], 26.8%; in assay [5], 17.1%; in assay [6], -5.38% (active). Also, the growth in [7] is -9.67% (active); in assay [8], 30.9%; in assay [9], 53.2%; in [10], 2.02% (active); in assay [11], 36.4%; in [12], 17.5%. In addition, the growth in assay [13] is 15.5%; in [14], 43.6%; in assay [15], 51%; in assay [16] it was 20.9%; in assay [17] it was 21.2%; in assay [18] it was 32%. Further, the results for the growth in assay [19] and in [20] were -4.91% (active) and 32.6%, respectively.

Regarding `O=C(C[n+]1cccc(Br)c1)c1ccc2c(c1)CCCC2`, the growth in assay [1] is 92%; in assay [2], 93.2%; in assay [3], 101%; in assay [4], 89%; in assay [5], 105%; in [6] it was 70.5%. Also, the growth in assay [7] was 80.5%; in assay [8], 95.9%; in [9] it was 88.3%; in [10], 91.4%; in assay [11], 110%; in [12], 100%. Besides, the growth is 96.6% in assay [13]; 99.4% in [14]; 117% in assay [15]; 103% in assay [16]; 104% in [17]; 98.6% in [18]. The values for the growth in assay [19] and in assay [20] were 112% and 92.4%, respectively.

As to `O=C(Nc1ccc(-n2cc(-c3ccncc3)c(-c3ccc(O)c(Cl)c3)n2)cc1)c1cc(C(F)(F)F)cc(C(F)(F)F)c1`, the growth was 82% in assay [1]; 93.7% in [2]; 75.2% in assay [3]; 81.2% in assay [4]; 45% in [5]; 6.71% (active) in assay [6]. Also, the growth in assay [7] is 62.8%; in assay [8], 54.8%; in assay [9] it was 53.1%; in assay [10], 82.6%; in assay [11] it was 65%; in [12], 36.7%. For the same compound, the growth is 77.7% in [13]; 21.3% in [14]; -21.1% (active) in assay [15]; 56% in assay [16]; 31% in assay [17]; 57.7% in assay [18]. The growth is 77.1% in assay [19] and 30.2% in assay [20].

The values above are taken from PubChem BioAssay (NCI).
